Laboratory results: PubChem BioAssay AID1159580 (chemical genetic matrix, 2015)
The campaign covered roughly 5,500 compounds. About 2,000 (36%) were called active. Roughly 18% stayed inconclusive and do not appear here. The list shows a part of the results. A number with no mark means an inactive call. No stated cut-off is given here; in the data, active means normalized growth mostly below about 0.91 (no sharp cut-off); inconclusive means no clear call, values can overlap the other calls; inactive means mostly above about 0.92.

Test: chemical genetic growth profiling, strain panel (AID 1159580);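 further: tested at 20 µM; growth read once vehicle control cultures reached saturation at 30 °C; 1 = growth at the plate median or of vehicle wells; lower values mean less growth of the strain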
Settings: growth OD
[1] = S. cerevisiae deletion strains, locus YAL013W, strain DEP1, active compounds read low
[2] = S. cerevisiae deletion strains, locus YDL101C, strain DUN1, active compounds read low
[3] = S. cerevisiae deletion strains, locus YDR150W, strain NUM1, active compounds read low
[4] = S. cerevisiae deletion strains, locus YGR078C, strain PAC10, active compounds read low
[5] = S. cerevisiae deletion strains, locus YHR030C, strain SLT2, active compounds read low
[6] = S. cerevisiae deletion strains, locus YMR263W, strain SAP30, active compounds read low
[7] = S. cerevisiae deletion strains, locus YMR307W, strain GAS1, active compounds read low
[8] = S. cerevisiae deletion strains, locus YNL128W, strain TEP1, active compounds read low
[9] = S. cerevisiae deletion strains, locus YNL153C, strain GIM3, active compounds read low

**Q.** Which results are given for `Clc1ccc(C=C2c3ccccc3-c3ccccc32)cc1`?
**A.** normalized growth [1]: 0.988; normalized growth (S. cerevisiae deletion strains, locus YBR229C, strain ROT2, active compounds read low): 0.973; normalized growth [2]: 0.986; normalized growth (S. cerevisiae deletion strains, locus YDL134C, strain PPH21, active compounds read low): 1; normalized growth [3]: 0.95; normalized growth (S. cerevisiae deletion strains, locus YEL061C, strain CIN8, active compounds read low): 0.99; normalized growth [4]: 1; normalized growth [5]: 0.873; normalized growth (S. cerevisiae deletion strains, locus YHR087W, strain rtc3, active compounds read low): 0.986; normalized growth (S. cerevisiae deletion strains, locus YJL187C, strain SWE1, active compounds read low): 1; normalized growth (S. cerevisiae deletion strains, locus YJR043C, strain POL32, active compounds read low): 0.981; normalized growth (S. cerevisiae deletion strains, locus YJR075W, strain HOC1, active compounds read low): 0.979; normalized growth (S. cerevisiae deletion strains, locus YLR039C, strain RIC1, active compounds read low): 0.967; normalized growth (S. cerevisiae deletion strains, locus YLR058C, strain SHM2 (second series), active compounds read low): 0.972; normalized growth (S. cerevisiae deletion strains, locus YLR085C, strain ARP6, active compounds read low): 0.996; normalized growth (S. cerevisiae deletion strains, locus YLR262C, strain YPT6, active compounds read low): 0.855; normalized growth (S. cerevisiae deletion strains, locus YML094W, strain GIM5, active compounds read low): 1.03; normalized growth (S. cerevisiae deletion strains, locus YMR219W, strain ESC1, active compounds read low): 0.988; normalized growth [6]: 0.983; normalized growth [7]: 1.03; normalized growth [8]: 0.984; normalized growth [9]: 0.965; normalized growth (S. cerevisiae deletion strains, locus YNL298W, strain CLA4 (second series), active compounds read low): 0.949; normalized growth (S. cerevisiae deletion strains, locus YNL322C, strain KRE1, active compounds read low): 1; normalized growth (S. cerevisiae deletion strains, locus YNR030W, strain Alg12, active compounds read low): 0.957; normalized growth (S. cerevisiae deletion strains, locus YPL055C, strain LGE1, active compounds read low): 1.01; normalized growth (S. cerevisiae deletion strains, locus YPL241C, strain CIN2, active compounds read low): 0.995; normalized growth (S. cerevisiae deletion strains, locus YPR135W, strain CTF4, active compounds read low): 0.855; normalized growth (S. cerevisiae strains, strain wild type, active compounds read low): 0.961

**Q.** Which results are given for `O=C1Nc2ccccc2/C1=C\c1ccc(Cl)cc1`?
**A.** normalized growth (S. cerevisiae deletion strains, locus YAR019C, strain CDC15, active compounds read low): 0.946; normalized growth (S. cerevisiae deletion strains, locus YBL105C, strain PKC1, active compounds read low): 0.943; normalized growth (S. cerevisiae deletion strains, locus YBR135W, strain CKS1, active compounds read low): 0.94; normalized growth (S. cerevisiae deletion strains, locus YBR136W, strain MEC1, active compounds read low): 0.941; normalized growth (S. cerevisiae deletion strains, locus YBR160W, strain CDC28, active compounds read low): 0.947; normalized growth (S. cerevisiae deletion strains, locus YDL017W, strain CDC7, active compounds read low): 0.945; normalized growth (S. cerevisiae deletion strains, locus YDL028C, strain MPS1, active compounds read low): 0.947; normalized growth [2]: 0.967; normalized growth (S. cerevisiae deletion strains, locus YDL108W, strain KIN28, active compounds read low): 0.948; normalized growth (S. cerevisiae deletion strains, locus YDL132W, strain cdc53, active compounds read low): 0.94; normalized growth (S. cerevisiae deletion strains, locus YDL214C, strain PRR2, active compounds read low): 0.801; normalized growth (S. cerevisiae deletion strains, locus YDR052C, strain DBF4, active compounds read low): 0.954; normalized growth (S. cerevisiae deletion strains, locus YDR054C, strain cdc34, active compounds read low): 0.927; normalized growth (S. cerevisiae deletion strains, locus YDR226W, strain ADK1, active compounds read low): 0.937; normalized growth (S. cerevisiae deletion strains, locus YDR477W, strain SNF1, active compounds read low): 0.817; normalized growth (S. cerevisiae deletion strains, locus YER123W, strain YCK3, active compounds read low): 0.8; normalized growth (S. cerevisiae deletion strains, locus YER133W, strain GLC7, active compounds read low): 0.815; normalized growth (S. cerevisiae deletion strains, locus YFL009W, strain cdc4, active compounds read low): 0.942; normalized growth (S. cerevisiae deletion strains, locus YFL029C, strain CAK1, active compounds read low): 0.95; normalized growth (S. cerevisiae deletion strains, locus YFR003C, strain YPI1, active compounds read low): 0.942; normalized growth (S. cerevisiae deletion strains, locus YFR019W, strain FAB1, active compounds read low): 0.924; normalized growth (S. cerevisiae deletion strains, locus YFR028C, strain CDC14, active compounds read low): 0.941; normalized growth (S. cerevisiae deletion strains, locus YGR040W, strain KSS1, active compounds read low): 0.823; normalized growth (S. cerevisiae deletion strains, locus YGR052W, strain FMP48, active compounds read low): 0.779; normalized growth (S. cerevisiae deletion strains, locus YGR092W, strain DBF2, active compounds read low): 0.82; normalized growth [5]: 0.755 (active); normalized growth (S. cerevisiae deletion strains, locus YHR079C, strain IRE1, active compounds read low): 0.776; normalized growth (S. cerevisiae deletion strains, locus YHR082C, strain KSP1, active compounds read low): 0.794; normalized growth (S. cerevisiae deletion strains, locus YHR205W, strain SCH9, active compounds read low): 0.519 (active); normalized growth (S. cerevisiae deletion strains, locus YIL147C, strain SLN1, active compounds read low): 0.944; normalized growth (S. cerevisiae deletion strains, locus YJL095W, strain BCK1, active compounds read low): 0.741; normalized growth (S. cerevisiae deletion strains, locus YJL128C, strain PBS2, active compounds read low): 0.852; normalized growth (S. cerevisiae deletion strains, locus YJL157C, strain FAR1, active compounds read low): 0.819; normalized growth (S. cerevisiae deletion strains, locus YJR016C, strain ILV3, active compounds read low): 0.946; normalized growth (S. cerevisiae deletion strains, locus YJR066W, strain TOR1 (second series), active compounds read low): 0.651; normalized growth (S. cerevisiae deletion strains, locus YJR066W, strain TOR1, active compounds read low): 0.781; normalized growth (S. cerevisiae deletion strains, locus YKL048C, strain ELM1, active compounds read low): 0.862; normalized growth (S. cerevisiae deletion strains, locus YKL067W, strain YNK1, active compounds read low): 0.867; normalized growth (S. cerevisiae deletion strains, locus YKL101W, strain HSL1, active compounds read low): 0.829; normalized growth (S. cerevisiae deletion strains, locus YKL193C, strain SDS22, active compounds read low): 0.942; normalized growth (S. cerevisiae deletion strains, locus YKL203C, strain TOR2, active compounds read low): 0.91; normalized growth (S. cerevisiae deletion strains, locus YLR113W, strain HOG1, active compounds read low): 0.692 (active); normalized growth (S. cerevisiae deletion strains, locus YLR133W, strain CKI1, active compounds read low): 0.818; normalized growth (S. cerevisiae deletion strains, locus YLR403W, strain SFP1, active compounds read low): 0.714; normalized growth (S. cerevisiae deletion strains, locus YML070W, strain DAK1, active compounds read low): 0.81; normalized growth (S. cerevisiae deletion strains, locus YMR001C, strain CDC5, active compounds read low): 0.94; normalized growth (S. cerevisiae deletion strains, locus YMR205C, strain PFK2 (second series), active compounds read low): 0.825; normalized growth (S. cerevisiae deletion strains, locus YMR277W, strain FCP1, active compounds read low): 0.936; normalized growth (S. cerevisiae deletion strains, locus YNL006W, strain LST8, active compounds read low): 0.956; normalized growth (S. cerevisiae deletion strains, locus YNL020C, strain ARK1, active compounds read low): 0.801; normalized growth (S. cerevisiae deletion strains, locus YNL161W, strain CBK1, active compounds read low): 0.948; normalized growth (S. cerevisiae deletion strains, locus YNL183C, strain NPR1, active compounds read low): 0.788; normalized growth (S. cerevisiae deletion strains, locus YNL207W, strain RIO2, active compounds read low): 0.947; normalized growth (S. cerevisiae deletion strains, locus YNL222W, strain SSU72, active compounds read low): 0.945; normalized growth (S. cerevisiae deletion strains, locus YNL307C, strain MCK1 (second series), active compounds read low): 0.844; normalized growth (S. cerevisiae deletion strains, locus YOL078W, strain AVO1, active compounds read low): 0.951; normalized growth (S. cerevisiae deletion strains, locus YOL136C, strain PFK27, active compounds read low): 0.833; normalized growth (S. cerevisiae deletion strains, locus YOR061W, strain CKA2, active compounds read low): 0.853; normalized growth (S. cerevisiae deletion strains, locus YOR119C, strain RIO1, active compounds read low): 0.9; normalized growth (S. cerevisiae deletion strains, locus YOR231W, strain MKK1, active compounds read low): 0.863; normalized growth (S. cerevisiae deletion strains, locus YOR329C, strain SCD5, active compounds read low): 0.949; normalized growth (S. cerevisiae deletion strains, locus YPL031C, strain PHO85, active compounds read low): 0.816; normalized growth (S. cerevisiae deletion strains, locus YPL153C, strain RAD53, active compounds read low): 0.836; normalized growth (S. cerevisiae deletion strains, locus YPL204W, strain HRR25, active compounds read low): 0.824; normalized growth (S. cerevisiae deletion strains, locus YPL209C, strain IPL1, active compounds read low): 0.943; normalized growth (S. cerevisiae deletion strains, locus YPL256C, strain CLN2, active compounds read low): 0.742 (active); normalized growth (S. cerevisiae deletion strains, locus YPR025C, strain CCL1, active compounds read low): 0.943; normalized growth (S. cerevisiae deletion strains, locus YPR106W, strain ISR1, active compounds read low): 0.926; normalized growth (S. cerevisiae deletion strains, locus YPR111W, strain DBF20, active compounds read low): 0.917; normalized growth (S. cerevisiae deletion strains, strain NNK1, active compounds read low): 0.92; normalized growth (S. cerevisiae deletion strains, strain TSCII, active compounds read low): 0.949

**Q.** What does the source list for `Cc1cc(C)c(/C=C2\C(=O)Nc3ccccc32)[nH]1`?
**A.** normalized growth [1]: 0.967; normalized growth (S. cerevisiae deletion strains, locus YAL040C, strain CLN3, active compounds read low): 1.06; normalized growth (S. cerevisiae deletion strains, locus YCL061C, strain MRC1 (second series), active compounds read low): 0.994; normalized growth [3]: 0.939; normalized growth (S. cerevisiae deletion strains, locus YDR363W, strain ESC2, active compounds read low): 0.987; normalized growth (S. cerevisiae deletion strains, locus YER002W, strain NOP16, active compounds read low): 0.999; normalized growth [4]: 0.991; normalized growth (S. cerevisiae deletion strains, locus YGR229C, strain SMI1, active compounds read low): 0.917; normalized growth [6]: 0.99; normalized growth [7]: 0.887 (active); normalized growth [8]: 0.935; normalized growth [9]: 0.872; normalized growth (S. cerevisiae deletion strains, locus YNL175C, strain NOP13, active compounds read low): 0.992; normalized growth (S. cerevisiae deletion strains, locus YNL197C, strain WHI3, active compounds read low): 0.934; normalized growth (S. cerevisiae deletion strains, locus YNL224C, strain SQS1, active compounds read low): 0.929; normalized growth (S. cerevisiae deletion strains, locus YOR083W, strain WHI5 (second series), active compounds read low): 0.847 (active)
